Laboratory results as given in ChEMBL document CHEMBL4513216, “Probing the Open Global Health Chemical Diversity Library for Multistage-Active Starting Points for Next-Generation Antimalarials” (ACS Infect Dis, 2020).
Among all 69,000 compounds or so, about 8,600 (12%) showed an effect of 50% or more. The full list was thinned out, with strong results kept by preference.

test system: Plasmodium berghei; assay: Screen against P. berghei liver stage (PbLuc), transformed with Luciferase, at 10uM; type: functional, HepG2; settings: tested at 10 uM

| Structure (SMILES) | INHIBITION [%] |
| --- | --- |
| CN(Cc1cccnc1)C[C@@H]1OC[C@H]2CN(Cc3ccoc3)CC[C@H]21 | 2.79 |
| CCC(C)N1Cc2c(C(=O)N3CCOCC3)nn(C)c2C1 (configuration not stated) | 19.5 |
| Cn1ccnc1C1CCN(S(=O)(=O)c2ccc3oc(=O)[nH]c3c2)CC1 | 59.7 |
| COCCC(=O)N1CC[C@H]2O[C@@H](C)C[C@H]2C1 | 64.9 |
| CCC(C)NC(=O)c1cncc(Br)c1 (configuration not stated) | -76.5 |
| NC(=O)c1ccc(C2CN(Cc3ccc(F)cc3)CCO2)nc1 (configuration not stated) | 31.3 |
| COc1cccc(C(=O)NCc2ccccc2S(=O)(=O)N(C)CCO)c1 | 78.1 |
| Cc1nn(C)c2c(NCc3cccnc3)nc(C3CC3)nc12 | 35.1 |
| Cc1cccc(C(=O)N2C[C@@H]3COC[C@@H](CC(=O)N4CCCC4)[C@@H]3C2)n1 | -69.3 |
| CCN(C)c1ncnc2c1CCN(S(=O)(=O)c1ccccc1)CC2 | 43.9 |
| O=C(NCc1cc2ccccc2s1)c1cc(CN2CCCC(O)C2)on1 (configuration not stated) | 50.8 |
| CS(=O)(=O)N1CC[C@@H]2O[C@@H](COCC(=O)N3CCCC3)CC[C@@H]21 | 1.9 |
| CCc1ncc(CN(CCc2ccccc2)Cc2cccs2)cn1 | 45.1 |
| CC(=O)Nc1nc(C(=O)N2CCCC(n3ccnc3)C2)cs1 (configuration not stated) | 31.9 |
| O=C(O)[C@@H]1CN(C(=O)CCC(F)(F)F)C[C@H]1c1ccncc1 | 11.6 |
| CC(=O)Nc1ncc(S(=O)(=O)Nc2cccc(F)c2)s1 | -13 |
| N#Cc1cn[nH]c1NCc1cc(Br)ccc1O | 27.5 |
| C[C@@H]1C[C@@H]2CCN(Cc3nccs3)C[C@H]2O1 | 40.8 |
| CCn1nc(C)c(CNC(=O)NCC(C)(O)c2ccc(C)o2)c1C (configuration not stated) | -8.5 |
| O=C(O)c1cnc(N2CCC(O)CC2)nc1COc1ccc(F)cc1 | 46.1 |
| O=C(NCc1ccc(Cl)cc1Cl)NCC1(O)CCSC1 (configuration not stated) | 31.2 |
| CNc1ccnc(N2C[C@@H](C)[C@](O)(C3CCC3)C2)n1 | 30.1 |
| CN(C)c1ccc(-c2cccc(-c3ccn(CCCO)n3)c2)nn1 | -121 |

| Structure (SMILES) | INHIBITION [%] |
| --- | --- |
| CCc1nc(CN2CCN(C(=O)c3csnn3)CC2)cs1 | 10.2 |
| O=C(NCc1ccco1)[C@@]12CCO[C@@H]1CCN(CCN1CCCC1)C2 | 22.4 |
| O=C(C1CCC1)N1CCC(C(=O)N2CCC(c3ccc(F)cc3)C2)CC1 (configuration not stated) | 62.8 |
| Cc1sc2nc(CCN)nc(N3CCC(N4CCCC4)CC3)c2c1C | 39.6 |
| O=C1[C@H]2CN(CC3CC3)C[C@H]2CN1Cc1cccc(F)c1 | 39.8 |
| O=C(Cn1ncc2c(c1=O)CCCCC2)Nc1cccc2[nH]ccc12 | 36.1 |
| O=C(NCCCn1cccn1)c1nnc2ccccc2n1 | 37.9 |
| CCOCCCNCc1cc2c(C)cc(C)cc2n2c(=O)n(C)nc12 | 51.5 |
| CO[C@H]1C[C@@H](O)C12CCN(Cc1nc(C(F)(F)F)no1)CC2 | 41.2 |
| O=C(c1cccnc1)N1CCn2nnc(COc3cccnc3)c2C1 | 47.8 |
| CN(C)CC1(O)CCCN(c2ccnc3c(C(F)(F)F)cccc23)C1 (configuration not stated) | 7.24 |
| Cc1nc2cc(CNC(=O)C3CC(=O)N(CCN(C)C)C3)ccc2n1C (configuration not stated) | -4.35 |
| COCCN1CCc2cc(C(=O)NC(C)C)c(NCC(C)C)nc2CC1 | 74.9 |
| CC(=O)N1N=C(c2ccccc2)OC1C(=O)N(C)Cc1ccccc1 (configuration not stated) | 24.3 |
| Cn1ccnc1CN1CCC(CCC(=O)Nc2ccccc2Cl)CC1 | 9.72 |
| O=C(CN1CC(n2cccn2)C1)NCCCc1ccccc1 | 54.4 |
| CCn1nc2c(cc1=O)CN(Cc1nc3ccccc3o1)CC2 | 8.24 |
| CCc1nc(NC2CCCN(C(=O)c3cccs3)C2)c2cnn(C)c2n1 (configuration not stated) | 32.8 |
| CC(C(=O)Nc1ccnn1C(C)C)N1CCN(Cc2ccccc2)CC1 (configuration not stated) | -8.07 |
| CCC(=O)N1CCCC1c1nc(N(C)C)ncc1-c1ccc(Cl)cc1 (configuration not stated) | 50.8 |
| CNC(=O)c1cccc(C2CNCCN2C(=O)c2cccc(F)c2)c1 (configuration not stated) | 44.8 |
| Cc1cncc(C2CCCN(C(=O)c3cn(C)nc3C)C2)n1 (configuration not stated) | 36.7 |
| NCc1cn(CC2CCCN(C(=O)CC3=CCCCC3)C2)nn1 (configuration not stated) | 58.5 |

| Structure (SMILES) | INHIBITION [%] |
| --- | --- |
| O=C(NC1CCCC1)N1C[C@H]2CN(c3ccccn3)C[C@@]2(C(=O)O)C1 | 6.27 |
| COCCNC(=O)CCn1ncc2c(Cl)cccc21 | 55.7 |
| Cc1nccn1CCCC(=O)N1CCCN(c2cccnn2)CC1 | 10 |
| Cc1cc(NC(=O)c2nn(C3CCS(=O)(=O)C3)c3c2CCCC3)no1 (configuration not stated) | 26.7 |
| Cc1ncsc1C(=O)N1CCC(c2ccc3c(NC(C)C)n[nH]c3n2)C1 (configuration not stated) | -3.94 |
| CSc1cccc(CN(C)C(=O)Cn2ncc(N3CCCC3)cc2=O)c1 | 25.1 |
| Cc1nnc(CN2CCOC(c3ccc(Cl)c(Cl)c3)C2)o1 (configuration not stated) | 15.9 |
| O=C1CN(Cc2cnc3c(-c4ccccc4)cnn3c2)CCCN1 | 75.1 |
| CCOc1cc(CNCc2cnc(C)cn2)c(Cl)cc1OC(C)C | 63.5 |
| CN(Cc1ccc(N2CCOCC2)cc1)C(=O)Cn1cccnc1=O | 7.08 |
| CCC(c1nc(C(C)C)nn1-c1ccccn1)n1cccn1 (configuration not stated) | 38.8 |
| CCn1cc(NC(=O)C2CCN(Cc3ccccc3)CC2)cn1 | 21.6 |
| CC(C)c1cc(C2CCN(Cc3cc(F)cc(F)c3)CC2)[nH]n1 | 49.5 |
| CN(Cc1ncnn1C)c1ccnc(Cc2ccccc2)n1 | -7.16 |
| Cc1cc2cc(CNC3CCN(CC4CCOC4)CC3)oc2cc1C (configuration not stated) | 48.5 |
| COc1c(C2CCCN2CC(=O)Nc2cc(C)on2)c(C)nn1C (configuration not stated) | -102 |
| CCN1C[C@@H]2[C@@H](OC)CCN(S(=O)(=O)c3cccnc3)[C@@H]2C1 | 26.4 |
| CN(C)C(CNC(=O)c1ccnc(-n2cncn2)c1)c1ccccc1 (configuration not stated) | 9.34 |
| Cc1noc([C@]23COC[C@H]2CN(C(=O)N2CCCC2)C3)n1 | 15.8 |
| Cc1nccn1-c1ccc(NC(=O)C2CCCN2Cc2c[nH]cn2)cc1 (configuration not stated) | 36.2 |
| COc1ccc(C2=CCN(C(=O)CN(C)CC(C)C#N)CC2)cc1 (configuration not stated) | 46.5 |
